Results taken from PubChem BioAssay (Tox21).
The source made the active and inactive calls. Unless noted, the call rests on the fitted dose curve; in most records, active means well fitted curve in the direction sought with a large enough effect in the repeat runs; inconclusive means weak or mixed curves; inactive means no such curve, though single readings can be large; an effect the other way counts as inactive or inconclusive.

Experiments:
[1] = qHTS assay to identify small molecule antagonists of the glucocorticoid receptor (GR) signaling pathway - cell viability counter screen (AID 720693); further: nearly all actives have a fitted effect of over 55% in size; further: potency means the concentration at half of the fitted maximal effect
[2] = qHTS assay for identifying genotoxic compounds that show differential cytotoxicity against isogenic chicken DT40 cell lines with known DNA damage response pathways - wild type cell line (AID 743012); further: nearly all actives have a fitted effect of over 60% in size; further: potency means the concentration at half of the fitted maximal effect
In short: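 CellTiter-Glo luminescence readout of viability in wild type DT40 cells after 40 h compound exposure at 37 C/5% CO2; 300 cells/well; reagent incubated 30 min at room temperature before reading.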

[3] = qHTS assay for identifying genotoxic compounds that show differential cytotoxicity against isogenic chicken DT40 cell lines with known DNA damage response pathways - Rev3 mutant cell line (AID 743014); further: nearly all actives have a fitted effect of over 55% in size; further: potency means the concentration at half of the fitted maximal effect
[4] = qHTS assay for identifying genotoxic compounds that show differential cytotoxicity against isogenic chicken DT40 cell lines with known DNA damage response pathways - Rad54/Ku70 mutant cell line (AID 743015); further: nearly all actives have a fitted effect of over 60% in size; further: potency means the concentration at half of the fitted maximal effect
[5] = qHTS assay to identify small molecule antagonists of the androgen receptor (AR) signaling pathway - cell viability counter screen (AID 743033; further: nearly all actives have a fitted effect of over 45% in size)
[6] = qHTS assay to identify small molecule antagonists of the androgen receptor (AR) signaling pathway using the MDA cell line - cell viability counter screen (AID 743041; further: nearly all actives have a fitted effect of over 45% in size)
In short: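 Viability read by CellTiter-Fluor fluorescence in the same wells as the antagonist screen, added after 15.5 h of a 16 h, 37C exposure. Human breast carcinoma MDA-kb2 AR-luc cells, compounds co-dosed with agonist R1881.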

[7] = qHTS assay to identify small molecule antagonists of the thyroid receptor (TR) signaling pathway - cell viability counter screen (AID 743064); further: nearly all actives have a fitted effect of over 50% in size; further: potency means the concentration at half of the fitted maximal effect
In short: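 Fluorescence from CellTiter-Fluor, added after 23.5 h exposure at 37 °C, reported viability of GH3.TRE-Luc cells co-treated with compound and 1 nM T3. Measured in the same wells as the luciferase TR readout.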

[8] = qHTS assay to identify small molecule antagonists of the thyroid receptor (TR) signaling pathway (AID 743065); further: nearly all actives have a fitted effect of over 55% in size; further: potency means the concentration at half of the fitted maximal effect
In short: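 Antagonism measured as loss of luciferase signal in GH3 cells stably carrying a TRE-luciferase reporter, co-treated with compound and T3 (1 nM final) for 23.5 h at 37 C. Viability was read in the same well by CellTiter-Fluor.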

[9] = system: thyroid hormone receptor (rat, GH3 cells); assay: qHTS assay to identify small molecule agonists of the thyroid receptor (TR) signaling pathway (AID 743066; calls by dose curve)
[10] = qHTS assay to identify small molecule antagonists of the estrogen receptor alpha (ER-alpha) signaling pathway - cell viability counter screen (AID 743074; calls by dose curve;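 further: HEK293 cells carrying ER-alpha-UAS-bla reporter stimulated with 17beta-estradiol; nearly all actives have a fitted effect of over 45% in size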)
[11] = qHTS assay to identify small molecule antagonists of the estrogen receptor alpha (ER-alpha) signaling pathway using the BG1 cell line - cell viability counter screen (AID 743081);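 further: compound given together with 17beta-estradiol as the ER stimulus; series mostly up to about 70 µM; nearly all actives have a fitted effect of over 45% in size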
Aromatase (Homo sapiens) = Aromatase (Homo sapiens) (UniProt P11511); assay: qHTS assay to identify aromatase inhibitors (AID 743083); further: series mostly up to about 70 µM; nearly all actives have a fitted effect of over 55% in size
Chain of Aromatase (Homo sapiens) (P11511 whole entry, looked up): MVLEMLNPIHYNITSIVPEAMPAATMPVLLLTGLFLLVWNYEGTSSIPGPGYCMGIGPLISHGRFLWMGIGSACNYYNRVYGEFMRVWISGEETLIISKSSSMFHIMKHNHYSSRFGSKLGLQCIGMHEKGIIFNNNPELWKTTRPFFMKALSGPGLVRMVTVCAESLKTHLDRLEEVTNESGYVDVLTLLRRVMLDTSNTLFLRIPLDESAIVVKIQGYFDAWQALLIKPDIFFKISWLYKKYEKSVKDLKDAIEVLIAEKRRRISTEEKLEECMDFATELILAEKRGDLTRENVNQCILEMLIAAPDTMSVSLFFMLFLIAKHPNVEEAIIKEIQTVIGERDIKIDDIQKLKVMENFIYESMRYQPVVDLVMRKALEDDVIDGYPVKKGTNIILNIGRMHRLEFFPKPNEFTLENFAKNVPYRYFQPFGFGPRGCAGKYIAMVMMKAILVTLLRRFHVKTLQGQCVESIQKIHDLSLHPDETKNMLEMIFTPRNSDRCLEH

[12] = target: Estrogen receptor (Homo sapiens) (UniProt P03372); assay: qHTS assay to identify small molecule agonists of the estrogen receptor alpha (ER-alpha) signaling pathway (AID 743075; calls by dose curve;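 further: HEK293 GripTite cells with ER-alpha and UAS-driven beta-lactamase reporter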; further: potency means the concentration at half of the fitted maximal effect)
Chain of Estrogen receptor (Homo sapiens) (P03372 whole entry, looked up): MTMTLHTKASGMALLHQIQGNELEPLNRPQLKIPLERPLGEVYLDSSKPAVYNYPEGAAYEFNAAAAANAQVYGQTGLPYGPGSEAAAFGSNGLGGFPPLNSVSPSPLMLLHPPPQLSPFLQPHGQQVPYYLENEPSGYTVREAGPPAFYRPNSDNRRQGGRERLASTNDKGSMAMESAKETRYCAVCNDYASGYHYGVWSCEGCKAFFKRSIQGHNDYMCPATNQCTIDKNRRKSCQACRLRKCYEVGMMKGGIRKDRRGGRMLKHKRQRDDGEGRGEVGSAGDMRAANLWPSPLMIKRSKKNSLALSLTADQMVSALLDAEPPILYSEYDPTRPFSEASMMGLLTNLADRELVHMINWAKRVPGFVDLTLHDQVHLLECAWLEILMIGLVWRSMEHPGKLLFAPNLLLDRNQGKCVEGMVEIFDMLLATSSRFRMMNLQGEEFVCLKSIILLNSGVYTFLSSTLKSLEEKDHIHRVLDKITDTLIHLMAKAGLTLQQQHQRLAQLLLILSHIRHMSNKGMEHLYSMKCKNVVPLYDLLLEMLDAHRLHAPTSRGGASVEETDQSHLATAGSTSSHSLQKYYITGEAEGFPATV

[13] = target: Estrogen receptor (Homo sapiens) (UniProt P03372); assay: qHTS assay to identify small molecule agonists of the estrogen receptor alpha (ER-alpha) signaling pathway using the BG1 cell line (AID 743079); further: nearly all actives have a fitted effect of over 20% in size; further: potency means the concentration at half of the fitted maximal effect
[14] = target: Estrogen receptor (Homo sapiens) (UniProt P03372); assay: qHTS assay to identify small molecule antagonists of the estrogen receptor alpha (ER-alpha) signaling pathway (AID 743069; active means well fitted curve in the direction sought with a large enough effect in the signal ratio in the repeat runs, not every such curve was filed as active; inconclusive means weak or mixed curves, or effect the other way; inactive means no such curve, though single readings can be large or run the other way; the % refers to the signal ratio)
In short: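 Antagonist mode: compounds in DMSO were co-added with 17beta-estradiol to ER-alpha-bla HEK293 cells (2% charcoal-stripped serum) and left 18 h at 37C. Reporter inhibition was measured as FRET fluorescence after 2 h LiveBLAzer substrate at room temperature.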

[15] = qHTS assay to identify small molecule antagonists of the estrogen receptor alpha (ER-alpha) signaling pathway using the BG1 cell line (AID 743080; calls by dose curve;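 further: BG1 cells stimulated with 17beta-estradiol alongside compound; nearly all actives have a fitted effect of over 25% in size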; further: potency means the concentration at half of the fitted maximal effect)
In short: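 Luminescence from a 4×ERE-luciferase reporter in BG1-Luc-4E2 cells served as read-out. Cells, pre-cultured 5 days in stripped-serum phenol-red-free medium, were exposed to compound with 17beta-estradiol co-stimulation for 21.5 h at 37 C.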

Measured: Potency

COc1ccc(CN(CCN(C)C)c2ncccn2)cc1
not listed: [12] | [13] | [14] | [15]
inactive: all other assays above

COc1ccc(/C=C/c2cc(OC)cc(=O)o2)cc1
active: [13] 0.884 µM
not listed: [7] | [14] | [15]
inactive: all other assays above

C/C=C1\[C@H]2C=C(C)C[C@]1(N)c1ccc(=O)[nH]c1C2
not listed: [9] | [12] | [13] | [14] | [15]
inactive: all other assays above

CO[C@@H]1[C@@H](O[C@@H]2O[C@H](C)[C@@H](O[C@H]3C[C@@](C)(O)[C@@H](O)[C@H](C)O3)[C@H](N(C)C)[C@H]2O)[C@@H](CC=O)C[C@@H](C)[C@@H](O[C@@H]2CC[C@H](N(C)C)[C@@H](C)O2)/C=C/C=C/C[C@@H](C)OC(=O)C[C@H]1OC(C)=O
active: [2] 8.41 µM | [3] 6.68 µM | [4] 7.5 µM | [7] 26.6 µM
not listed: [8] | [9] | [10] | [11]
inactive: all other assays above

CCC(C)CCCC(C)(C)O (configuration not stated)
not listed: [7] | [12] | [13] | [14] | [15]
inactive: all other assays above

C=C[Si](OCC)(OCC)OCC
not listed: [6] | [12] | [13] | [14] | [15]
inactive: all other assays above

CC(C)=CCC[C@H](C)CCO
active: [2] 54.5 µM | [3] 48.6 µM | [4] 19.3 µM
not listed: [6]
inactive: all other assays above

CC1=C(C)C(=O)C(C(CCCCCC(=O)O)c2ccccc2)=C(C)C1=O (configuration not stated)
not listed: [7] | [14]
inactive: all other assays above

Clc1cc(Cl)c2c(c1)N=C1CCCCCN1C2
active: [2] 13.3 µM | [3] 8.41 µM | [4] 13.3 µM | [13] 23.7 µM
not listed: [8] | [14] | [15]
inactive: all other assays above

C/C(=C\C(C)CC(C)CC(C)C)C1CC(=O)OC1=O (configuration not stated)
not listed: [8] | [14]
inactive: all other assays above

CC1=C(C)C(=O)C(CCCCC#CCCCC#CCO)=C(C)C1=O
active: [2] 8.41 µM | [3] 10.6 µM | [4] 11.9 µM | [15] 15 µM
inactive: [1] | [5] | [6] | [12] | [11]

CC(=O)CC/C=C(\C)CC/C=C(\C)CC/C=C(\C)CCC=C(C)C
not listed: [8] | [12] | [13] | [14] | [15]
inactive: all other assays above

CCCCCO
not listed: [6] | [11] | [14]
inactive: all other assays above

C1=COCCC1
not listed: [7] | [14]
inactive: all other assays above

CCC(=O)O[C@@H]1C[C@H]2CC[C@]1(C)C2(C)C
not listed: [6] | [12] | [13] | [14] | [15]
inactive: all other assays above

O=C(O)COCC(=O)O
not listed: [10] | [12] | [13] | [14] | [15]
inactive: all other assays above

O=C(O)CNc1ccccc1
not listed: [6] | [12] | [13] | [14] | [15]
inactive: all other assays above

CC(=O)c1ccc(Cl)c(Cl)c1Cl
not listed: [6]
inactive: all other assays above

O=C1OC(=O)C2CC=CCC12 (configuration not stated)
not listed: [6]
inactive: all other assays above

CCOC(OCC)OCC
not listed: [6]
inactive: all other assays above

O=C(O)c1cc(C(=O)O)cc([N+](=O)[O-])c1
not listed: [7] | [12] | [13] | [14] | [15]
inactive: all other assays above

C[C@H]1C[C@H]2[C@@H]3CCC4=CC(=O)C=C[C@]4(C)[C@@]3(F)[C@@H](O)C[C@]2(C)[C@@]1(O)C(=O)COP(=O)(O)O
not listed: [7] | [14] | [15]
inactive: all other assays above

CCOC(C)OCC
not listed: [8] | [9] | [12] | [13] | [14] | [15]
inactive: all other assays above

CCCCCCCCCCCCCCCCN
not listed: [7] | [14]
inactive: all other assays above

CC(O)C(C)O (configuration not stated)
not listed: [7] | [9] | [12] | [13] | [14] | [15]
inactive: all other assays above

Nc1ccc(C(=O)Oc2ccccc2)c(O)c1
active: [2] 29.8 µM | [4] 29.8 µM | [12] 13.4 µM [inconclusive] | [13] 6.68 µM
not listed: [8] | [14] | [15]
inactive: all other assays above

COc1ccc(/C=C/S(=O)(=O)NC(=O)c2ccc(C)cc2Cl)cc1
inactive: [1] | [2] | [3] | [4] | [5] | [6] | [7] | [11] | Aromatase (Homo sapiens)

CC(C(=O)O)c1ccc(/C=C2\CCCCC2=O)cc1 (configuration not stated)
not listed: [7] | [12] | [13] | [14] | [15]
inactive: all other assays above

CCCCCCCCCCCCN1CCOCC1
active: [2] 27.3 µM | [3] 8.63 µM | [4] 19.3 µM
not listed: [6] | [14]
inactive: all other assays above

Oc1ccc(CCNCCCCCCNCCc2ccccc2)cc1O
active: [2] 13.3 µM | [3] 29.8 µM | [4] 26.6 µM | [7] 29.8 µM | [8] 26.6 µM
not listed: [9] | [10] | [11]
inactive: all other assays above

O=C(O)c1cccnc1Nc1cccc(C(F)(F)F)c1
not listed: [8] | [14]
inactive: all other assays above

CCOc1ccccc1O
not listed: [6] | [12] | [13] | [14] | [15]
inactive: all other assays above

O=C(O)c1c2ccccc2cc2ccccc12
not listed: [7] | [10] | [14]
inactive: all other assays above

Nc1cccc2c(=O)[nH][nH]c(=O)c12
not listed: [6] | [14]
inactive: all other assays above

Nc1ccccc1Nc1ccccc1
inactive: [5] | [6] | [10] | [11]
active: [1] 55.1 µM | [2] 19.4 µM | [3] 8.66 µM | [4] 15.4 µM | [7] 15.4 µM | [8] 12.2 µM

CCCCCCCCCCCCSC#N
not listed: [8]
inactive: all other assays above

CC(C)CCCCCOC(=O)CS
active: [2] 61.1 µM | [3] 54.5 µM | [4] 54.5 µM
not listed: [6] | Aromatase (Homo sapiens) | [14]
inactive: all other assays above

C[Si](C)(C)O[Si](C)(C)O[Si](C)(C)C
not listed: [7] | [12] | [13] | [14] | [15]
inactive: all other assays above

CCCC(=O)OCc1ccccc1
not listed: [5] | [6]
inactive: all other assays above

CCCCC(CC)COCCC#N (configuration not stated)
not listed: [6] | [12] | [13] | [14] | [15]
inactive: all other assays above

CCC(C)C1N=C(C)C(C)S1 (configuration not stated)
not listed: [4] | Aromatase (Homo sapiens) | [12] | [13] | [14] | [15]
inactive: all other assays above

Cc1c(Nc2ncccc2C(=O)O)cccc1C(F)(F)F
inactive: [1] | [3] | [5] | [9] | [10] | [11]
active: [2] 12.7 µM | [4] 11.4 µM | [8] 2.85 µM

CCCCCCOC(=O)c1ccccc1
active: [2] 68.6 µM | [3] 61.1 µM | [4] 61.1 µM
not listed: [5] | [6]
inactive: all other assays above

Cc1cccc(C)c1NC(=O)CN1CCCC1
not listed: [6] | [12] | [13] | [14] | [15]
inactive: all other assays above

CC(=O)OCC(=O)[C@@]1(O)CC[C@H]2[C@@H]3CCC4=CC(=O)C=C[C@]4(C)[C@@]3(F)[C@@H](O)C[C@@]21C
not listed: [3] | [12] | [13] | [14] | [15]
inactive: all other assays above

CC(O)CN (configuration not stated)
not listed: [6] | [8] | [9] | [14]
inactive: all other assays above

CCCCCCCCC(=O)OCC(C)OC(=O)CCCCCCCC (configuration not stated)
not listed: [4] | [6] | [12] | [13] | [14] | [15]
inactive: all other assays above
